Records with an inconclusive call do not appear. The source made the active and inactive calls. The call rests on the fitted dose curve; in most records, active means well fitted inhibition curve with a large enough effect; inconclusive means small, poorly fitted or top-dose-only effect; inactive means no such curve, though single readings can be large or run the other way.

In the first test the target is Retinaldehyde dehydrogenase 3 (Homo sapiens) (UniProt P47895). The experiment in a line: qHTS for Inhibitors of the Aldehyde Dehydrogenase Family (ALDH1A3) Primary screen (AID 2061315).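 Further: plate controls were DMSO vehicle for no effect and reference inhibitor for full effect.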 The conditions noted are these: ALDH inhibition qHTS; series mostly up to 56 µM; activity change, negative = inhibition: at the top concentration. Background: Quantitative high-throughput screening tests each substance at several concentrations.
As to `CC(=O)Nc1ccc(CNc2ncnc3ccc(-c4c(C)noc4C)cc23)cc1`, the “activity change, negative = inhibition” value was 5.42% (inactive). In the case of `O=S(=O)(Nc1nccs1)c1ccc(Nc2nc(-c3ccc(F)cc3)cs2)cc1`, the “activity change, negative = inhibition” value is -0.758% (inactive). In the case of `COc1cccc(C2c3c(ncn(-c4ccccc4C(C)(C)C)c3=N)Oc3ccc4ccccc4c32)c1` (centres undefined), the “activity change, negative = inhibition” value is 6.06% (inactive). On the same count and under the same terms, the same measure for `O=C1CCCC2=C1C(c1ccccc1)N=C(Nc1nc3ccccc3o1)N2` (centres undefined): 14.6% (inactive). The same measure, in the same setting: the figure for `O=C1NC(=O)/C(=C/c2ccco2)N1` is 3.9% (inactive).

As to `O=C(OCC#CCSc1nnc(-c2ccccc2F)o1)c1ccc(F)cc1`, the “activity change, negative = inhibition” value is -0.68% (inactive).

As to `S=C(NCCCN(Cc1ccc(Cl)c(Cl)c1)c1ccc(Br)cn1)NCCc1cnc[nH]1`, the “activity change, negative = inhibition” value is 19.6% (inactive). Turning to `O=S(=O)(Nc1cnc2ccccc2c1)c1ccc(NCc2cccc(Cl)c2O)cc1`, the “activity change, negative = inhibition” value was -15.6% (inactive). Still for that read-out and setting: the figure for `O=C(OCC#CCSc1nnc(-c2cccc3ccccc23)o1)c1ccccc1` is -2.24% (inactive); for `O=c1c2ccccc2nc2sc(Nc3ccc4c(c3)CCC4)nn12` it is -2.09% (inactive); for `Cc1cc(NS(=O)(=O)c2ccc(C(=O)NCc3ccc(Cl)c(Cl)c3)cc2)no1` it is 0.512% (inactive).

On to `O=C(OCC#CCSc1nnc(-c2cccc3ccccc23)o1)c1cccc(F)c1`, for which the “activity change, negative = inhibition” value is 3.38% (inactive).

Turning to `O=C(Nc1cccnc1)C1CCCCC1`, the “activity change, negative = inhibition” value was -1.57% (inactive). Consider `CCOc1ccc(CCNC(=O)c2cc3sccc3n2Cc2ccc(Cl)c(F)c2)cc1OCC`, for which the “activity change, negative = inhibition” value was 18.3% (inactive). The same measure, in the same setting: the same measure for `CCOC(=O)C1CCN(C(=O)C(C)(C)NC(=O)Nc2ccc3sccc3c2)CC1`: -16.4% (inactive). Same read-out and setting: the figure for `N#Cc1c(-c2ccco2)no[n+]1[O-]` is -3.7% (inactive); for `O=C(NCCc1nc2ccccc2n1CCOc1ccccc1F)C1CCCCC1` it is 2.39% (inactive); for `CC(=O)Nc1ncc(S(=O)(=O)Nc2cnccc2C(=O)Nc2nc(-c3ccccc3)cs2)s1` it is 16.9% (inactive).

Consider `N#Cc1c(-c2cccc([N+](=O)[O-])c2)no[n+]1[O-]`, for which the “activity change, negative = inhibition” value is -10.3% (inactive). Regarding `CC(=O)O[C@@H]1c2c3c(cc(O)c2C(=O)O[C@@H]1C)O[C@@]1(C)[C@@H](O)C[C@H]2C(C)(C)C(=O)C=C[C@]2(C)[C@@H]1C3`, the “activity change, negative = inhibition” value was 9.36% [at 28 µM] (inactive). As for `Cc1ccc(-c2nccc(=O)n2C(C)C(=O)NCCc2ccccc2)cc1` (centres undefined), the “activity change, negative = inhibition” value is -2.55% (inactive).

`Cc1ccc(-c2cc(C(=O)Nc3ccc(C(=O)O)cc3)c3ccccc3n2)cc1C`: the “activity change, negative = inhibition” value was -2.57% (inactive).

Take `Cc1ccc2nc3sc(C(=O)N4CCN(C5CCN(C)CC5)CC4)cc3cc2c1`: the “activity change, negative = inhibition” value is -6% (inactive).

Take `Cn1c2cc(S(C)(=O)=O)sc2c2cnn(Cc3ccccc3F)c(=O)c21`: the “activity change, negative = inhibition” value is -5.05% (inactive).

For the molecule `c1nc(NCC2CCCCO2)c2cc(-c3ccc4c(c3)OCO4)ccc2n1` (centres undefined), the “activity change, negative = inhibition” value is -17.3% (inactive).

Turning to `O=C1c2ccccc2NC(c2ccc(-c3ccc(C(F)(F)F)cc3)o2)N1O` (centres undefined), the “activity change, negative = inhibition” value is 9.81% (inactive). On the same count and under the same terms, the figure for `CN(C)[S+](=O)([O-])c1ccc(-c2ccc(=O)n(CC(=O)NCCc3ccccc3)n2)cc1` is -15.8% (inactive). The same measure, in the same setting: the same measure for `CCCn1c(C)nc2c(N(C)CCN(C)C)nc(C)nc21`: 4.23% (inactive); for `O=[S+]([O-])(Nc1ccc(-c2nc3ccccc3[nH]2)cc1)c1ccc2c(c1)CCO2`: 3.63% (inactive); for `N#Cc1c(-c2ccc(F)c(Br)c2)no[n+]1[O-]`: -10.3% (inactive). Same read-out and setting: the same measure for `CC(C)c1ccccc1-c1ncc(N)c(NCc2ccc(-c3cccnc3)cc2)n1`: -16.9% (inactive); for `Cc1cc(C)nc(NC(=S)N2CCN(c3cccc(OC(F)F)c3)CC2)c1`: 18.9% (inactive). Take `Cc1ccc(OCCn2c(CCNC(=O)C3CCCCCC3)nc3ccccc32)cc1`: the “activity change, negative = inhibition” value was -4.2% (inactive). On the same count and under the same terms, the same measure for `O=C(OCC#CCSc1nnc(-c2cccc3ccccc23)s1)c1cccs1`: 27.8% (inactive); for `Cc1cc(-c2nnc3n2CCCCC3)c(C)n1-c1ccc([N+](=O)[O-])cc1`: 1.06% (inactive). Turning to `CCCn1c(-c2ccc(F)cc2)nc2c(NCCCN3CCOCC3)nc(C)nc21`, the “activity change, negative = inhibition” value was -0.662% (inactive). With `COc1ccc(-c2ccc3ncnc(NCC4CCCO4)c3c2)cc1OC` (centres undefined), the “activity change, negative = inhibition” value is -14.7% (inactive).

A further test has as its target Aldehyde dehydrogenase 1A1 (Homo sapiens) (UniProt P00352). The experiment in a line: qHTS for Inhibitors of the Aldehyde Dehydrogenase Family (ALDH1A1) Confirmatory screens (AID 2061316). Further: nearly all actives have a fitted effect of over 65% in size. Further: potency means the concentration at half of the fitted maximal effect. On activity change, negative = inhibition: on the % scale 0 is the no-effect control and ±100 the full control effect. The conditions noted are these: ALDH inhibition qHTS; series mostly up to 47.3 µM; activity change, negative = inhibition: at the top concentration.
Regarding `CN1CCN(c2cccc(Nc3nn4c(=O)c5ccc(N(C)C)cc5nc4s3)c2)CC1`, the Potency was 11.3 µM (active). Turning to `O=S(=O)(Nc1nccs1)c1ccc(Nc2nc(-c3ccc(F)cc3)cs2)cc1`, the Potency is 11.3 µM (active). Turning to `O=C1CCCC2=C1C(c1ccccc1)N=C(Nc1nc3ccccc3o1)N2` (centres undefined), the “activity change, negative = inhibition” value was -0.582% (inactive). Still for that read-out and setting: the same measure for `COc1ccc(S(=O)(=O)Nc2cc(OC)cc3cccnc23)cc1`: 2.65% (inactive). As for `CC(=O)Nc1ncc(S(=O)(=O)Nc2cnccc2C(=O)Nc2nc(-c3ccccc3)cs2)s1`, the Potency is 20.1 µM (active).

For `N#Cc1c(-c2cccc([N+](=O)[O-])c2)no[n+]1[O-]`, the Potency was 12.7 µM (active). The same measure, in the same setting: the same measure for `c1ccc(CNc2ccc(N3CCOCC3)cc2)cc1`: 7.98 µM (active); for `Cc1ccc2nc3sc(C(=O)N4CCN(C5CCN(C)CC5)CC4)cc3cc2c1`: 12.7 µM (active); for `c1nc(NCC2CCCCO2)c2cc(-c3ccc4c(c3)OCO4)ccc2n1` (centres undefined): 12.7 µM (active). The same measure, in the same setting: the same measure for `O=C1c2ccccc2NC(c2ccc(-c3ccc(C(F)(F)F)cc3)o2)N1O` (centres undefined): 7.12 µM (active); for `N#Cc1c(-c2ccc(F)c(Br)c2)no[n+]1[O-]`: 20.1 µM (active); for `Cc1cc(-c2nnc3n2CCCCC3)c(C)n1-c1ccc([N+](=O)[O-])cc1`: 10.1 µM (active).

(Values after PubChem BioAssay (NCATS).)
